For 40 molecules, growth results are on record in PubChem BioAssay (NCI).

Compounds without any hit were thinned out: in the full panel of roughly 83,000, 20% have a hit.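 Note: values are percent growth. 100 is the growth of untreated cells, values between 100 and 0 indicate rising inhibition; between -100 and 0 indicates cell death.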 The source made the active and inactive calls.

The assay has as its system U251 CNS. Description: NCI-60 one-dose screen, 48 h (100 = growth as untreated, 0 = no growth, -100 = all killed). As to conditions: 10 µM unless noted. As to the method:
Growth inhibition of the U251 human tumor cell line is measured as a screen for anti-cancer activity. Cells are grown in 96 well plates and exposed to the test compound for 48 hours. Compounds are tested at a single concentration, which is 10^-5 M for most compounds. The reported endpoint is percent growth (GI% or GIPRCNT), where numbers from 0 - 100% represent growth inhibition, and numbers from -100% - 0 represent cell death. For example, a value of 40 represents 60% growth inhibition. A value of 0 means no net growth occurred over the course of the experiment. A value of -40 indicates 40% of cells at the beginning of the experiment died by the end of the experiment. A value of -100 means all cells are dead at the end of the experiment.
NCI-60 Human Tumor Cell Lines Screen was performed using the standard one-dose NCI protocol, which is described in more detail at https://dtp.cancer.gov/discovery_development/nci-60/default.htm.
Compounds with GIPRCNT values below 10 were considered active. Activity score was based on GIPRCNT using the following formula: […]
Score is 0 for GIPRCNT values of 100 or above, 50 for GIPRCNT values of 0, and 100 for GIPRCNT values of -100.
On to `Cn1c2ccccc2c2c3c(c4c5ccccc5[nH]c4c21)C(=O)N(N)C3=O`, for which the growth is 37.3% (inactive). The same measure for `Cc1cc2c(cc1C)NC1=C(N2)OC(c2c3ccccc3cc3ccccc23)C1=O` (stereo not given): -8.89% (active); for `CSc1nc(NCCCNc2ccnc3cc(Cl)ccc23)cc(-c2ccccc2)n1`: 53.3% (inactive); for `CCn1cc2c(cc1=O)-c1nc3ccccc3c3ccnc(c13)C2=O`: 44.6% (inactive). The value for `CCCCCCCCCCCCCC1=NCCN1CCO` was 50.8% (inactive); that for `CCN(CC)CCCNc1cc(OC)cc2nc3cc(Cl)ccc3nc12` was 4.3% (active); that for `Cc1cc(=O)oc2cc(Oc3nc(-c4ccc(Cl)cc4)cn4c(-c5ccc(Cl)cc5)cnc34)ccc12` was 88.1% (inactive). The same measure for `Nc1cc2ccncc2c2ccccc12`: 81.1% (inactive); for `COc1ccc(C(=O)/C=C/c2c(Cl)c3c(c(OC)c2Cl)OCC(=O)N3)cc1`: 17% (inactive); for `COc1c(C2CC(=O)Nc3c2cnn3Cc2ccco2)cc2c(c1OC)OCO2` (stereo not given): 20.4% (inactive). Consider `COc1cc(-c2cnc3nonc3n2)c(OC)c2c1OCO2`, for which the growth is 93.5% (inactive). The value for `COc1cc(/C=N/N(C)C)ccc1O` was 81.8% (inactive); that for `CC/C(Cc1ccccc1)=C(\c1ccc(OCCN2CCCC2)cc1)c1ccc(OC(C)=O)cc1` was 57.2% (inactive). Turning to `CC(C)Oc1nc2c(c(=O)n(C)c(=O)n2C)n1C`, the growth was 99.7% (inactive). The value for `OC(c1cccc(C(F)(F)F)c1)c1cnccc1NC1CCCCCC1` (stereo not given) was -2.39% (active); that for `COC(=S)SCN(CSC(=S)OC)c1ccc(Cl)cc1` was 90.9% (inactive). The value for `CCN1CCN(Cc2ccc(NC(=O)Nc3nc4ccc(Oc5ccnc(C(=O)NC)c5)cc4s3)cc2C(F)(F)F)CC1` was -60.8% (active).

Take `O=C(Cc1ccccc1)c1ccc(Cl)cc1`: the growth is 99.5% (inactive). The same measure for `CSc1[nH]c2ncnc(N)c2c1C#N`: 107% (inactive); for `COCCCNc1nc(NC(=O)c2ccc(F)cc2C)cc(-c2cccnc2)n1`: 87.6% (inactive). The value for `COCCCN=C(N)c1ccc(NC(=O)c2ccc(C(=O)Nc3ccc(C(N)=NCCCOC)cc3)cc2)cc1` was 99.1% (inactive). With `O=C(CCCN1CCOCC1)Nc1ccc(Cn2nnc3c2C(=O)c2nnn(Cc4ccc(NC(=O)CCCN5CCOCC5)cc4)c2C3=O)cc1`, the growth is 18.2% (inactive). As to `CCOC(=O)c1c2c(n3ccc(NC(=O)CCN4CCCCC4)cc13)C(=O)c1ncccc1C2=O`, the growth is -86.3% (active). The value for `O=C(Nc1nc(-c2ccccc2)cc(-c2ccc(Cl)cc2)n1)c1ccncc1` was 93% (inactive); that for `O=C(CN1CCOCC1)Nc1ccc(Cn2nnc3c2C(=O)c2nnn(Cc4ccc(NC(=O)CN5CCOCC5)cc4)c2C3=O)cc1` was -92.1% (active). The value for `CS(=O)(CCCCN=C=S)=NC(=O)c1c(F)c(F)c(F)c(F)c1F` (stereo not given) was 89.6% (inactive). The same measure for `O=C1c2cccnc2C(=O)c2c1c(C(=O)OCCN1CCCCC1)c1ccccn21`: -29.9% (active). `NC1=CC(=O)C(=O)c2ccccc21`: the growth is 88% (inactive). The same measure for `CS(=O)(=O)c1c(Nc2ccccc2)n[nH]c1N`: 105% (inactive); for `O=C(Nc1cccc2[nH]c(C(F)(F)F)nc12)c1ccc(Br)cc1F`: 18.9% (inactive); for `Nc1nc2c(c3ncccc13)C(c1ccc(Cl)c(Cl)c1)Cc1ncccc1-2` (stereo not given): 16.9% (inactive). Turning to `O=C1C=CC(Nc2ccccc2[N+](=O)[O-])C1Nc1ccccc1[N+](=O)[O-]` (stereo not given), the growth is 72.4% (inactive). With `C(=N\Nc1ccccn1)/c1ccccn1`, the growth was 13.4% (inactive).

`CCCCCCCCCC(=O)Oc1ccc(/C(=C(/C)c2ccccc2)c2ccc(OCCN3CCCC3)cc2)cc1`: the growth is -34.3% (active). For the molecule `O=C(COCc1c(-c2ccccc2)no[n+]1[O-])Nc1ccc(C(=O)/C=C/c2ccc3c(c2)OCO3)cc1`, the growth is 107% (inactive). For the molecule `Nc1cc(O)cc2cccnc12`, the growth is 86.7% (inactive). The value for `O=C(CNC1C2CC3CC(C2)CC1C3)Sc1nnc2sc3ccccc3n12` (stereo not given) was 104% (inactive); that for `COc1ccc(-c2nn(-c3ccccc3)cc2/C=C/C(=O)OCc2cn(-c3ccc(F)c(Cl)c3)nn2)cc1` was 101% (inactive); that for `CN1CCN(Cc2ccc(NC(=O)c3[nH]ncc3Nc3ncnc4sccc34)cc2)CC1` was 16.4% (inactive).

In the case of `CC/C=C\C[C@H](O)C/C=C1/C(=O)C=C[C@@H]1C/C=C\CCCC(=O)NC(C)C`, the growth was 2.26% (active).
